# From publication PMC5540273 (PLoS ONE, 2017)
# Tested on: T1, MEK3
# T1 construct: gene MAP2K3
# Settings: concentration: 1 μM,replicates: in singlicate; n = 1
# 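Also: KINOMEscan kinase panel screen.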
row,SMILES,%Inh [%]
1,O=C(NCCNc1ccnc(NCc2ccc(F)cc2)n1)c1cc2ccccc2s1 [GSK1379944],0
2,CCn1c(-c2nonc2N)nc2c(C#CC(C)(C)O)nc(OCCN)cc21.Cl.Cl [GSK902056],37
3,NC(=O)c1cc(-c2ccccc2)cc2c(C3CCNCC3)c[nH]c12 [GSK301362],35
4,CCN(CC)CCCCNc1ncc2cc(-c3c(Cl)cccc3Cl)c(NC(=O)NC(C)(C)C)nc2n1,34
5,Nc1nc(Nc2ccccc2)cc(-c2ccc3c(N)n[nH]c3c2)n1 [GSK2225749],5
6,Cc1occc1-c1nc(N)c(OC[C@@H](N)Cc2c[nH]c3ccccc23)cc1-c1cc2c(C)n[nH]c2cn1 [GSK1660450],39
7,Cl.Cl.NC[C@H](CC1CCCCC1)NC(=O)c1cc(Br)c(-c2ccnc3[nH]ccc23)s1 [GSK1581427],89
8,Cc1n[nH]c2ccc(-c3cc(OC[C@@H](N)Cc4ccccc4)cnc3-c3ccoc3)cc12.O=C(O)C(F)(F)F.O=C(O)C(F)(F)F [GSK507358],82
9,C[C@@H]1CCN(C(=O)CC#N)C[C@@H]1N(C)c1ncnc2[nH]ccc12,0
10,O=C(NCCCN1CCOC1=O)c1cnc(NCc2cc(Cl)ccc2Cl)nc1NC1CCCC1,10
11,Cc1cc(C(=O)Nc2ccc(Oc3ccc4nc(NC(=O)C5CC5)cn4n3)cc2)nn1-c1ccccc1,0
12,Cc1ccc(-n2nc(C(C)(C)C)cc2NC(=O)Nc2ccc(OCCN3CCOCC3)c3ccccc23)cc1 [GW839464],0
13,Cc1cc2cn[nH]c2cc1-c1cccc2c(N)c(C(N)=O)nnc12,58
14,Cl.Cl.NC[C@H](Cc1ccc(C(F)(F)F)cc1)NC(=O)c1cc(Br)c(-c2ccnc3[nH]ccc23)s1 [GSK1487252],77
15,CN(C)CC(O)COc1ccc(Nc2nccc(-c3cnn4nc(N5CCOCC5)ccc34)n2)cc1 (stereo not drawn) [GW767488],82

# Tested on: T2, MEK4
# T2 construct: gene MAP2K4
# Settings: concentration: 1 μM,replicates: in singlicate; n = 1
row,SMILES,%Inh [%]
1,Cl.Cl.Nc1nc(-c2ccc3c(N)n[nH]c3c2)cc(N2CCCC(NC(=O)c3ccccc3)C2)n1 (stereo not drawn) [GSK2286775],14
2,CC(C)Nc1cc(-c2ccc3c(N)n[nH]c3c2)nc(N)n1 [GSK2221681],17
3,COc1ccc(C[C@@H](CN)NC(=O)c2cc(Br)c(-c3ccnc4[nH]ccc34)s2)cc1.Cl.Cl [GSK1389063],69
4,C[C@H]1Oc2cc(cnc2N)-c2c(nn(C)c2C#N)CN(C)C(=O)c2ccc(F)cc21,65
5,Cc1ccc2c(-c3ccncc3)c(-c3ccc(F)cc3)nn2c1.Cl [GW461484],0
6,C=CC(=O)Nc1cc2c(Nc3ccc(F)c(Cl)c3)ncnc2cc1OCCCN1CCOCC1 [GW781483],0
7,CNC(=O)c1ccccc1Sc1ccc2c(/C=C/c3ccccn3)n[nH]c2c1,0
8,C[C@@H](Oc1cc(-c2cnn(C3CCNCC3)c2)cnc1N)c1c(Cl)ccc(F)c1Cl,43
9,CCN(CC)CCOc1ccc(Nc2ncc3cc(-c4c(Cl)cccc4Cl)c(=O)n(C)c3n2)cc1 [SB-601273],47
10,CN(C)CCOc1ccc(-c2cc(-c3c[nH]nc3-c3ccccn3)ccn2)cc1 [GW835314],29
11,Cl.Oc1cc(-c2nc(-c3ccccc3)[nH]c2-c2ccncc2)ccc1Cl [SB-386023],23
12,CC(C)N1C(=O)Cc2cc(Nc3ncc(C(F)(F)F)c(NCc4cccc(S(C)(=O)=O)c4)n3)ccc21,37
13,O=C(NCCNc1ccnc(NCc2ccc(F)cc2)n1)c1cc2ccccc2s1 [GSK1379944],1
14,CCn1c(-c2nonc2N)nc2c(C#CC(C)(C)O)nc(OCCN)cc21.Cl.Cl [GSK902056],26
15,NC(=O)c1cc(-c2ccccc2)cc2c(C3CCNCC3)c[nH]c12 [GSK301362],34
16,CCN(CC)CCCCNc1ncc2cc(-c3c(Cl)cccc3Cl)c(NC(=O)NC(C)(C)C)nc2n1,0
17,Nc1nc(Nc2ccccc2)cc(-c2ccc3c(N)n[nH]c3c2)n1 [GSK2225749],23
18,Cc1occc1-c1nc(N)c(OC[C@@H](N)Cc2c[nH]c3ccccc23)cc1-c1cc2c(C)n[nH]c2cn1 [GSK1660450],0
19,Cl.Cl.NC[C@H](CC1CCCCC1)NC(=O)c1cc(Br)c(-c2ccnc3[nH]ccc23)s1 [GSK1581427],41
20,Cc1n[nH]c2ccc(-c3cc(OC[C@@H](N)Cc4ccccc4)cnc3-c3ccoc3)cc12.O=C(O)C(F)(F)F.O=C(O)C(F)(F)F [GSK507358],35
21,C[C@@H]1CCN(C(=O)CC#N)C[C@@H]1N(C)c1ncnc2[nH]ccc12,0
22,O=C(NCCCN1CCOC1=O)c1cnc(NCc2cc(Cl)ccc2Cl)nc1NC1CCCC1,0
23,Cc1cc(C(=O)Nc2ccc(Oc3ccc4nc(NC(=O)C5CC5)cn4n3)cc2)nn1-c1ccccc1,0
24,Cc1ccc(-n2nc(C(C)(C)C)cc2NC(=O)Nc2ccc(OCCN3CCOCC3)c3ccccc23)cc1 [GW839464],0
25,Cc1cc2cn[nH]c2cc1-c1cccc2c(N)c(C(N)=O)nnc12,68
26,Cl.Cl.NC[C@H](Cc1ccc(C(F)(F)F)cc1)NC(=O)c1cc(Br)c(-c2ccnc3[nH]ccc23)s1 [GSK1487252],23
27,CN(C)CC(O)COc1ccc(Nc2nccc(-c3cnn4nc(N5CCOCC5)ccc34)n2)cc1 (stereo not drawn) [GW767488],60
